Measurements from PMC5540273 (PLoS ONE, 2017).

How the values were obtained:
Settings in all cases: concentration: 1 μM, replicates: in singlicate; n = 1
[1] = test system: MAP3K15
[2] = test system: MAP3K1
[3] = test system: MAP3K2
[4] = test system: MAP3K3
[5] = test system: MAP3K4
[6] = test system: MAP4K2
[7] = test system: MAP4K3
[8] = test system: MAP4K4
[9] = test system: MAP4K5
[10] = test system: MAPKAPK2
[11] = test system: MAPKAPK5
[12] = test system: MARK1
[13] = test system: MARK2
[14] = test system: MARK3
[15] = test system: MARK4
[16] = test system: MAST1
[17] = test system: T1, MEK1
T1 construct: gene MAP2K1

[18] = test system: T2, MEK2
T2 construct: gene MAP2K2

[19] = test system: T3, MEK3
T3 construct: gene MAP2K3

[20] = test system: T4, MEK4
T4 construct: gene MAP2K4
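Further: KINOMEscan kinase panel screen.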

Row | Structure (SMILES) | %Inh [1] [%] | %Inh [2] [%] | %Inh [3] [%] | %Inh [4] [%] | %Inh [5] [%] | %Inh [6] [%] | %Inh [7] [%] | %Inh [8] [%] | %Inh [9] [%] | %Inh [10] [%] | %Inh [11] [%] | %Inh [12] [%] | %Inh [13] [%] | %Inh [14] [%] | %Inh [15] [%] | %Inh [16] [%] | %Inh [17] [%] | %Inh [18] [%] | %Inh [19] [%] | %Inh [20] [%]
1 | COC(=O)Nc1nc2ccc(Oc3ccc(NC(=O)Nc4cc(C(F)(F)F)ccc4F)cc3)cc2n1C.Cl [GW692089] | 0 | 2 | 0 | 0 | 0 | 0 | 0 | 0 | 0 | 6 | 0 | 0 | 0 | 0 | 2 | 23 | 0 | 1 | 0 | 0
2 | NCCCC(NC(=O)c1cc(Br)c(-c2ccnc3[nH]ccc23)s1)c1ccccc1.O=C(O)C(F)(F)F.O=C(O)C(F)(F)F (stereo not drawn) [GSK1287544] | 23 | 9 | 24 | 0 | 9 | 31 | 4 | 17 | 2 | 0 | 0 | 0 | 2 | 20 | 4 | 0 | 0 | 0 | 71 | 50
3 | O=C(Nc1cccc(-c2nn3ccccc3c2-c2ccnc(Nc3cccc(F)c3)n2)c1)c1c(F)ccc(F)c1Cl [GSK357952] | 66 | 0 | 20 | 7 | 24 | 0 | 1 | 28 | 51 | 14 | 0 | 0 | 3 | 3 | 0 | 0 | 0 | 15 | 0 | 25
4 | Cc1ccc(C)c(NC(=O)NC2CCN(c3ccnc(Nc4ccc(F)cc4)n3)C2)c1 (stereo not drawn) [GSK1379720] | 0 | 0 | 0 | 0 | 18 | 0 | 0 | 0 | 0 | 23 | 0 | 0 | 0 | 0 | 0 | 35 | 0 | 0 | 0 | 4
5 | COc1cccc(C2=C(Nc3ccc(Cl)c(C(=O)O)c3)C(=O)NC2=O)c1 [SB-390769] | 24 | 13 | 100 | 0 | 29 | 100 | 0 | 100 | 100 | 26 | 0 | 0 | 0 | 0 | 13 | 0 | 0 | 0 | 0 | 97.4
6 | C[C@@H]1CC[C@@H](C(=O)Nc2ccccc2)CN1c1cc(-c2ccc3c(N)n[nH]c3c2)nc(N)n1 [GSK2286062] | 46 | 0 | 16 | 0 | 4 | 3 | 0 | 0 | 0 | 0 | 0 | 0 | 9 | 0 | 0 | 3 | 15 | 1 | 33 | 8
7 | COC(=O)Nc1nc2cc(Oc3ccc(NC(=O)Nc4cc(C(F)(F)F)ccc4F)cn3)ccc2[nH]1.Cl.Cl [GW681170] | 0 | 11 | 0 | 0 | 9 | 0 | 3 | 3 | 0 | 0 | 0 | 0 | 0 | 14 | 0 | 24 | 0 | 2 | 7 | 0
8 | Nc1ncc(-c2cccnc2)c2scc(-c3ccc4c(c3)CCN4C(=O)Cc3ccccc3)c12 [GSK683281] | 100 | 41 | 56 | 18 | 69 | 23 | 95.2 | 8 | 98.8 | 24 | 0 | 0 | 0 | 19 | 0 | 0 | 0 | 1 | 0 | 66
9 | O=C(Nc1ccccc1F)NC1CCN(c2ccnc(Nc3ccc(F)cc3)n2)CC1 [GSK1379800] | 0 | 13 | 0 | 0 | 0 | 0 | 0 | 0 | 0 | 6 | 0 | 0 | 0 | 0 | 2 | 0 | 0 | 0 | 0 | 4
10 | COc1cc(Nc2nccc(N3CCC(NC(=O)c4cc5ccccc5s4)C3)n2)cc(OC)c1OC (stereo not drawn) [GSK1379760] | 0 | 7 | 0 | 11 | 16 | 13 | 8 | 25 | 28 | 0 | 1 | 7 | 12 | 0 | 22 | 1 | 7 | 0 | 3 | 0
11 | COc1cccc(-c2ccc3c(NC(=O)C4CC4)n[nH]c3n2)c1 [SB-710903] | 0 | 35 | 15 | 0 | 32 | 0 | 0 | 53 | 3 | 16 | 0 | 0 | 0 | 0 | 9 | 42 | 0 | 0 | 0 | 17
12 | Cl.Cl.NCC(NC(=O)c1cc(-c2ccccc2)c(-c2ccnc3[nH]ccc23)s1)c1ccccc1 (stereo not drawn) [GSK1321561] | 0 | 22 | 27 | 0 | 0 | 64 | 0 | 98 | 24 | 0 | 0 | 0 | 0 | 11 | 3 | 0 | 5 | 0 | 51 | 42
13 | O=C(Nc1cccc(-c2nn3ccccc3c2-c2ccnc(Nc3cccc(C(F)(F)F)c3)n2)c1)c1c(F)cccc1F [GSK292658] | 26 | 11 | 0 | 2 | 6 | 6 | 0 | 1 | 15 | 21 | 0 | 0 | 0 | 3 | 0 | 0 | 3 | 0 | 0 | 17
14 | CCc1ccc(-c2ccc3c(c2)-c2c(cnn2C)S(=O)(=O)N3C)cc1 | 0 | 34 | 0 | 0 | 23 | 0 | 3 | 0 | 1 | 13 | 0 | 0 | 0 | 3 | 7 | 0 | 1 | 0 | 0 | 6
15 | O=C(Nc1cccc(Oc2ccc3nc(NC(=O)C4CC4)cn3n2)c1)c1ccccc1C(F)(F)F | 0 | 0 | 0 | 8 | 26 | 0 | 64 | 8 | 29 | 0 | 0 | 0 | 6 | 21 | 12 | 0 | 69 | 82 | 17 | 0
